Data published in the supplement of paper PMC10849652.
Of roughly 7,900 targets only a part is listed; those with a hit were picked by preference. About 0.6% of all pairs of compound and target were hits. Unmarked numbers belong to inactive results.

Legend:
Assay in all cases: log2 fold change, soluble protein after heating vs DMSO (PISA); higher = thermal stabilisation; K562 cells, 10 uM, 30 min; active = over 0.2 and 3.5 SD of the protein, either way, in both replicates (recomputed)
erlotinib = compound: C#Cc1cccc(Nc2ncnc3cc(OCCOC)c(OCCOC)cc23)c1 [erlotinib]
How it was run: (§1)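 Soluble protein was defined as the supernatant after 21,000xg for 90 min. It came from K562 cells at 2×10^6 cells/mL given 10 μM compound for 30 min, heated in aliquots for 3 min across 48°C-58°C, pooled, and extracted in PBS with 0.5% NP-40 at 4°C, and was quantified by TMTpro 16plex LC-MS/MS with equalised channel sums. Thermal stability against control samples, from duplicates, is reported as log2 fold change.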

[1] = compound: C/C(=N\NC(=O)C1=CC(=CC=C1)S(=O)(=O)N2CCOCC2)/C3=C(C=CC(=C3)Cl)O
How it was run: as §1

[2] = compound: C1=CC(=C(C=C1Cl)C2=NC3=NC=CN=C3C(=N2)NC4=CC=NC=C4)F
How it was run: as §1

[3] = compound: C1=CC(=CC=C1C2=NC3=C(N2)C=C(C=C3)C(=O)N)OC4=CC=C(C=C4)Cl
How it was run: as §1

[4] = compound: C1=CC2=C(C=CC(=C2)/C=C\3/C(=O)NC(=NCC4=CC=CS4)S3)N=C1
How it was run: as §1

[5] = compound: C1=CC2=NC=CN=C2C=C1/C=C/3\C(=O)NC(=O)S3
How it was run: as §1

[6] = compound: C1=CC=C(C=C1)C2=NC(=C(N2)C3=CC=NC=C3)C4=CC(=C(C=C4)Cl)O
How it was run: as §1

[7] = compound: C1=CC=C2C(=C1)C3=NNC4=CC=CC(=C43)C2=O
How it was run: as §1

[8] = compound: C1CCN(C1)C(=O)NC2=CC=CC(=C2)NC3=NC=C(C(=N3)NCCC4=CN=CN4)Br
How it was run: as §1

[9] = compound: C1CN(CCC1(CC2=CC=C(C=C2)Cl)N)C3=NC=NC4=C3C=CN4
How it was run: as §1

UniProt O43615, sequence (O43615 whole entry, looked up): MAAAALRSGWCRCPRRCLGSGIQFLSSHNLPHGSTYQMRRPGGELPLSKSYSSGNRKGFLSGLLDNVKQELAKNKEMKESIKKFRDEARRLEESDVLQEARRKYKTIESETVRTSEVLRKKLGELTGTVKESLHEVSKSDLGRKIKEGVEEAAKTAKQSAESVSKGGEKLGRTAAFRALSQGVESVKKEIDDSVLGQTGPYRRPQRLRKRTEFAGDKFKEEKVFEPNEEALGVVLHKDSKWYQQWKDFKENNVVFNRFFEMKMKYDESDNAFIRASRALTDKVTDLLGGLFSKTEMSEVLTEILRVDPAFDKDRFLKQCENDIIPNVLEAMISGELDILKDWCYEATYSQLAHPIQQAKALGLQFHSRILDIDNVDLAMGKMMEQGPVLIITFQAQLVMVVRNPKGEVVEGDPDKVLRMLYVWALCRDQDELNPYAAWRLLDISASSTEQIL
UniProt Q9BSF4, sequence (Q9BSF4 whole entry, looked up): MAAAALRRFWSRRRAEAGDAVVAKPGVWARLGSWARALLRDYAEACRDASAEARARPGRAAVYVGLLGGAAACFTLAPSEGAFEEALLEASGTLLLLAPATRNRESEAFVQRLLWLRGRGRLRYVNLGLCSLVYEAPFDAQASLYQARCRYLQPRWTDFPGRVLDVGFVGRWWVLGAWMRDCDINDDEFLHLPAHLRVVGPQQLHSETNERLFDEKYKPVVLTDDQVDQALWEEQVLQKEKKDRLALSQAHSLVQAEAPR
UniProt Q9H5Q4, sequence (Q9H5Q4 whole entry, looked up): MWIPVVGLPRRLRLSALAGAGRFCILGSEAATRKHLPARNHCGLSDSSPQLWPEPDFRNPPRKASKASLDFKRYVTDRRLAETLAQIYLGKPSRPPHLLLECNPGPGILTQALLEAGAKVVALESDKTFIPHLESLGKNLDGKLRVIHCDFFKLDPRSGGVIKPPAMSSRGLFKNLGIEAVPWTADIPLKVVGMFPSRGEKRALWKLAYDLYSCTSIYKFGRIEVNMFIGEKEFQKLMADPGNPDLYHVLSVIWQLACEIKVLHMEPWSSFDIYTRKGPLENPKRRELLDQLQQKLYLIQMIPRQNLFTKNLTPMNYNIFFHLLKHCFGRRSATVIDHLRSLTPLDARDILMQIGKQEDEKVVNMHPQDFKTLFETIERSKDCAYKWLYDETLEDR
UniProt Q99523, sequence (Q99523 whole entry, looked up): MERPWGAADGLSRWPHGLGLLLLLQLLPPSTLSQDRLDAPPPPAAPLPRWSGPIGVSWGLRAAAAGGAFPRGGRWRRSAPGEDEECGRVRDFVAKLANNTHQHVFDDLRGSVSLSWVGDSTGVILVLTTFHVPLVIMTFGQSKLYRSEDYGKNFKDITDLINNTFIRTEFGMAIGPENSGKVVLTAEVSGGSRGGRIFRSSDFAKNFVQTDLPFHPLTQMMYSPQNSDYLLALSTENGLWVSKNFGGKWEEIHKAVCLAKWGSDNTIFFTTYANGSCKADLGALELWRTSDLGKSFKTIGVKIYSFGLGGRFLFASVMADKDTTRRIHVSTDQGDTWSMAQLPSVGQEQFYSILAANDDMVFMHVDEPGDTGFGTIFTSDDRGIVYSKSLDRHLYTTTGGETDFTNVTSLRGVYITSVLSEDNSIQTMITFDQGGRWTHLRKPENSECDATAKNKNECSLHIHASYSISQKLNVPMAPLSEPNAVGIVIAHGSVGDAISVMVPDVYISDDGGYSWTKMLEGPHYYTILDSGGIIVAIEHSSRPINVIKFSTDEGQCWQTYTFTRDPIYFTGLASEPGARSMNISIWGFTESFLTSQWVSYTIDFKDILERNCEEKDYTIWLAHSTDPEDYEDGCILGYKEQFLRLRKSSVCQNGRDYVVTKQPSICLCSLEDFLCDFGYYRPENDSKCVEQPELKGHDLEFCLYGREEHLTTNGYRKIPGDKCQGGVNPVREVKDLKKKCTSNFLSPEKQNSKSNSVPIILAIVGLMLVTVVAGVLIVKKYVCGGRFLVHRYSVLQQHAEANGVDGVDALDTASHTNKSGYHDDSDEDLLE
UniProt Q14849, sequence (Q14849 whole entry, looked up): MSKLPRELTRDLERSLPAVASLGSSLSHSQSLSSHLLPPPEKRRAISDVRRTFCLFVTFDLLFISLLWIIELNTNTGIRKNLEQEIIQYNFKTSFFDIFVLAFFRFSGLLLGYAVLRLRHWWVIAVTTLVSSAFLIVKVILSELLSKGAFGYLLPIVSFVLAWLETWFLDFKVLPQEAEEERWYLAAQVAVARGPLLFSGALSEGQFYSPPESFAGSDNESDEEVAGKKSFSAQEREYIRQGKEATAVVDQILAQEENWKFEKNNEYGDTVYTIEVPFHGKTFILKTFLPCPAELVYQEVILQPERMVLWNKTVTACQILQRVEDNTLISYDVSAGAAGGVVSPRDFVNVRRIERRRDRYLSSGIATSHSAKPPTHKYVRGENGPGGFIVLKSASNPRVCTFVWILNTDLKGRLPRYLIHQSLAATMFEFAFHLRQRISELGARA
UniProt Q9BW92, sequence (Q9BW92 whole entry, looked up): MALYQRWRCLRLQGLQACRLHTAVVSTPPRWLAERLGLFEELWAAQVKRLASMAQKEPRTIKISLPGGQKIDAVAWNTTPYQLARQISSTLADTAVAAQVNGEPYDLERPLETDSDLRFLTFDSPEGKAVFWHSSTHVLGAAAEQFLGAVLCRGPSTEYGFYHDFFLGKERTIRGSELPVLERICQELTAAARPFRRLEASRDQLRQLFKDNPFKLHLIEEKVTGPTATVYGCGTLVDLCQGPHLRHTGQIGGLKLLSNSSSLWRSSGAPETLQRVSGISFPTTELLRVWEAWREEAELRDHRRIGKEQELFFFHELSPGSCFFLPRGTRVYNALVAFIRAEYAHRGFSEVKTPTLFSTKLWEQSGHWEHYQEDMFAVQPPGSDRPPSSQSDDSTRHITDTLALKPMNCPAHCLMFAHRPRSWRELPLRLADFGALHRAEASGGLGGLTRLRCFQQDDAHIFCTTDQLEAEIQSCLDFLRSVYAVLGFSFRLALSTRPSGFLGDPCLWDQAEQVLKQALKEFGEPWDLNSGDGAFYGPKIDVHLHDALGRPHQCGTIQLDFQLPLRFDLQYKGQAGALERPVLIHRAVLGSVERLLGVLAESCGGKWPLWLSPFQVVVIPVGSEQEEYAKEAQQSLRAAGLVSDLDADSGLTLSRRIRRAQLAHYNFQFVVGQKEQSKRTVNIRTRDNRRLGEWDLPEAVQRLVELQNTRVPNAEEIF
UniProt O15198, sequence (O15198 whole entry, looked up): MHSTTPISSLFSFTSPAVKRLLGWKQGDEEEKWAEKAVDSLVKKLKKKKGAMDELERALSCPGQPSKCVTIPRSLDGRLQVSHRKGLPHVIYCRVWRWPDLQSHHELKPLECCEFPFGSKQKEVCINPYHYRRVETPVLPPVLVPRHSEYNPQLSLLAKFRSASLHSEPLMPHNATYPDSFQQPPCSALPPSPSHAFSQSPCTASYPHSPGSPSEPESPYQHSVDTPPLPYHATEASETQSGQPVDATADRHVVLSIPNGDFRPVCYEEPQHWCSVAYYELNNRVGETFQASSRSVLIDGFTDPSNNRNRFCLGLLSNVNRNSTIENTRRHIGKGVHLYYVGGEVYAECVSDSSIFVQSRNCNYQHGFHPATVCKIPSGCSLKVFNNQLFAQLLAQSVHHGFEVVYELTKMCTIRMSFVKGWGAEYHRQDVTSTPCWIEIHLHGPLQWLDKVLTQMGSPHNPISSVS
UniProt Q9P289, sequence (Q9P289 whole entry, looked up): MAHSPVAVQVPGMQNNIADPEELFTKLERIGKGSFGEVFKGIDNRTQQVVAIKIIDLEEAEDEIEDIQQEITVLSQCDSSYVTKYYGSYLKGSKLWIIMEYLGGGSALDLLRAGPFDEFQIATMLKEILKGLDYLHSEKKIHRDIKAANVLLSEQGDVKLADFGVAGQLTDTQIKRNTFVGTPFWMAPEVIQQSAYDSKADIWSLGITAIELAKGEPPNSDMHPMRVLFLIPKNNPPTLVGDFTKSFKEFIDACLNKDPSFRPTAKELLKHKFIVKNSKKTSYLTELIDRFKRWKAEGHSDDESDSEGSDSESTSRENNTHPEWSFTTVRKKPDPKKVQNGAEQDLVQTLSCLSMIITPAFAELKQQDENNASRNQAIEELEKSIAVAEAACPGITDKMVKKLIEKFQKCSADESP
UniProt Q969G3, sequence (Q969G3 whole entry, looked up): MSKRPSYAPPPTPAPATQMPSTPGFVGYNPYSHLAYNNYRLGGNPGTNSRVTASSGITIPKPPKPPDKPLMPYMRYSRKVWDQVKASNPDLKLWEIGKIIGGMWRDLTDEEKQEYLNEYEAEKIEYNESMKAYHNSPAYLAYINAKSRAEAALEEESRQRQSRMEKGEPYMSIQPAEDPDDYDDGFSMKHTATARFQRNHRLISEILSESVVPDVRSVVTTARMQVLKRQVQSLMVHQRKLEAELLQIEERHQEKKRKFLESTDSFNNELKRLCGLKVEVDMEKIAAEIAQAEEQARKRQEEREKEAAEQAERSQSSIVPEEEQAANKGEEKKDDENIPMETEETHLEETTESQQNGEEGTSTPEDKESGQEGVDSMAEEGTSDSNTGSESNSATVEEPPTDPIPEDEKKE
UniProt P50225, sequence (P50225 whole entry, looked up): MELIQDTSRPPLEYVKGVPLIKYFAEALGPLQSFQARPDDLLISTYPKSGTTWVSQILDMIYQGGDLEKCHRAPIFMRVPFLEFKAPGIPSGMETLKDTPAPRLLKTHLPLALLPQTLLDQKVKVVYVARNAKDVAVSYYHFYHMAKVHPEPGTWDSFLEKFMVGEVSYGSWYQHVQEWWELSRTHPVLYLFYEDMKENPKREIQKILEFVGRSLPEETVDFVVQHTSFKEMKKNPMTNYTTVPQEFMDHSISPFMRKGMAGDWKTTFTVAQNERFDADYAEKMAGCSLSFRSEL
UniProt O00193, sequence (O00193 whole entry, looked up): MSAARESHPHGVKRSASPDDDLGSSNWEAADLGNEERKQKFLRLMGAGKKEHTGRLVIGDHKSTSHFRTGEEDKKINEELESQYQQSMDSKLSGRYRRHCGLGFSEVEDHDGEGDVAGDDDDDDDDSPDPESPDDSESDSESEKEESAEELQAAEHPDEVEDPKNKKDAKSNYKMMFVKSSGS

Target	log2 fold change (erlotinib)	log2 fold change [1]	log2 fold change [2]	log2 fold change [3]	log2 fold change [4]	log2 fold change [5]	log2 fold change [6]	log2 fold change [7]	log2 fold change [8]	log2 fold change [9]
SRSF9 (UniProt Q13242)	-0.084	-0.4	-0.721 (active)	0.138	-0.211	0.052	-0.087	-0.229	–	–
SORT1 (UniProt Q99523)	0.005	-0.024	0.03	-0.012	0.014	0.034	0.022	-0.018	-0.012	0.06
SNRNP40 (UniProt Q96DI7)	-0.048	-0.012	-0.111	0.037	-0.007	0.049	-0.024	-0.005	0	0.008
SLC38A7 (UniProt Q9NVC3)	0.009	-0.003	0.071	0.058	0.024	0.088	0.441 (active)	0.006	0.011	0.097
SLC4A2 (UniProt P04920)	0.015	0.073	-0.062	0.047	0.076	0.047	0.043	-0.026	-0.023	0.002
STAM2 (UniProt O75886)	-0.026	0.081	0.036	-0.031	0.022	0.01	0.002	-0.006	-0.047	-0.025
TARS2 (UniProt Q9BW92)	0.042	-0.721 (active)	0.021	0.003	0.086	0.038	-0.03	0.003	0.001	-0.058
SMARCE1 (UniProt Q969G3)	0.101	0.04	0.017	0	0.009	0	0.001	-0.057	0.075	-0.127
SMAP2 (UniProt Q8WU79)	-0.044	0.13	-0.005	-0.032	-0.029	0.019	-0.015	0.017	-0.086	0.038
TIMM29 (UniProt Q9BSF4)	0.028	0.042	0.049	-0.025	0.064	0.018	-0.035	-0.024	0.037	0.011
STK26 (UniProt Q9P289)	0.058	-0.014	0.195	-0.014	-0.008	0.124	-0.015	-0.08	0.023	0.02
TGFBRAP1 (UniProt Q8WUH2)	0.064	0.217	-0.046	-0.119	0.084	0.062	0.194	0.121	-0.06	-0.053
SRP72 (UniProt O76094)	0.044	0.105	-0.072	-0.054	0.066	0.001	0.005	-0.052	-0.005	-0.194
TIMM44 (UniProt O43615)	-0.012	0.026	0.054	-0.007	0.024	0.041	0.042	0.012	0.028	-0.029
SMAD9 (UniProt O15198)	-0.001	0.086	0.101	-0.055	0	-0.012	-0.111	-0.098	0.113	-0.076
TDP1 (UniProt Q9NUW8)	0.141	–	–	–	–	–	–	–	–	–

Target	log2 fold change (erlotinib)	log2 fold change [1]	log2 fold change [2]	log2 fold change [3]	log2 fold change [4]	log2 fold change [5]	log2 fold change [6]	log2 fold change [7]	log2 fold change [8]	log2 fold change [9]
TFB2M (UniProt Q9H5Q4)	0.007	0.094	0.037	-0.043	0.016	0.019	-0.022	-0.019	0.002	0.007
SRSF4 (UniProt Q08170)	-0.054	0.015	-0.325	0.05	-0.155	-0.072	-0.024	-0.109	0.007	-0.254
TANK (UniProt Q92844)	-0.019	-0.031	0.101	-0.048	0.002	0.053	-0.024	-0.028	0.014	0.01
SULT1A1 (UniProt P50225)	-0.003	0.009	0.109	0.381	0.375 (active)	0.031	0.008	0.396 (active)	-0.111	0.012
TBC1D20 isoform 3 (UniProt Q96BZ9)	0.022	0.195	0.094	0.083	0.047	-0.015	-0.048	-0.048	–	–
SMARCA4 (UniProt P51532)	0.02	0.073	0.032	0.102	0.035	-0.001	-0.096	-0.124	–	–
TBRG4 (UniProt Q969Z0)	0.072	0.18	0.046	-0.154	0.063	-0.056	0.056	-0.201	-0.07	-0.036
SLC38A9 (UniProt Q8NBW4)	0.008	-0.023	-0.018	0.02	0.046	0.063	-0.071	-0.011	-0.042	0.055
TBC1D24 (UniProt Q9ULP9)	0.038	0.068	0.059	0.037	0.072	0	0.048	0.053	0.042	0.157
STXBP5 (UniProt Q5T5C0)	0.028	0.039	0.097	0.018	0.094	0.026	0.036	-0.015	-0.014	0.011
TBCD (UniProt Q9BTW9)	0.022	0.06	0.059	0.022	0.069	0.029	-0.025	-0.01	-0.016	-0.021
STARD3 (UniProt Q14849)	-0.073	0.133	-0.05	0.022	-0.095	0.058	-0.028	0.197	0.059	0.04
SMAP (UniProt O00193)	-0.006	0.026	0.119	0.017	-0.063	0.073	-0.012	0.015	0.006	0.047
STK39 (UniProt Q9UEW8)	0.064	0.07	0.038	-0.096	0.035	0.06	0.034	0.019	0.014	-0.025
THRAP3 (UniProt Q9Y2W1)	0.081	0.023	-0.071	0.067	-0.094	-0.002	-0.097	-0.171	0.038	-0.09
